Measurements from PubChem BioAssay (EPA / NIEHS).
Records with an inconclusive call do not appear. Activity calls are given as the source filed them. Rule for the calls, unless noted: active = hit-call score of the fitted dose curve at least 0.9, where 1 is the maximum; inconclusive = response in the unintended direction; inactive = score below 0.9.

Experiments:
[1] = read-out: Glyceraldehyde-3-phosphate dehydrogenase (Homo sapiens) (UniProt P04406); assay: CLD_GAPDH_24hr: CellzDirect (CLD) Gene Expression Assay for Baseline Control (Glyceraldehyde 3-phosphate dehydrogenase) at 24 hours (AID 2283692)
Outline: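 GAPDH baseline-control readout: qNPA chemiluminescent mRNA signal in human primary hepatocytes harvested 24 h after daily dosing, normalised to 0.2% DMSO with positive fitting direction; cytotoxicity annotated by phase-contrast morphology.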

[2] = read-out: ABC Transporter (ABCB11), ABCB11 (gene 8647); assay: CLD_ABCB11_48hr: CellzDirect (CLD) Gene Expression Assay for ABC Transporter (ABCB11) at 48 hours (AID 2283697)
Outline: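 Induction of ABCB11 mRNA relative to 0.2% DMSO, measured at 48 h by qNPA chemiluminescence. Cultured human hepatocytes (two donors) received fresh dosing solutions at several concentrations on two consecutive days.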

[3] = read-out: Cytochrome P450 3A4 (Homo sapiens) (UniProt P08684); assay: CLD_CYP3A4_48hr: CellzDirect (CLD) Gene Expression Assay for xenobiotic metabolism (CYP3A4) at 48 hours (AID 2283698)
Outline: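 CYP3A4 induction read by qNPA chemiluminescence after 48 h, with fresh dosing solutions on consecutive days, in cultured human hepatocytes (two donors). Vehicle 0.2% DMSO as baseline; microscopy-based cytotoxicity annotated yes/no alongside data.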

[4] = read-out: Cytochrome P450 2C19 (Homo sapiens) (UniProt P33261); assay: CLD_CYP2C19_48hr: CellzDirect (CLD) Gene Expression Assay for xenobiotic metabolism (CYP2C19) at 48 hours (AID 2283700);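 note: fitted upward so actives raise CYP2C19 mRNA above the 0.2% DMSO vehicle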
Outline: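 CYP2C19 mRNA induction read by chemiluminescent quantitative nuclease protection assay after 48 h, with fresh compound added daily for two days to cultured human liver hepatocytes. Activity fitted upward against 0.2% DMSO vehicle.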

[5] = CLD_ACTIN_48hr: CellzDirect (CLD) Gene Expression Assay for Baseline Control (Actin) at 48 hours (AID 2283702)
Outline: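 Background-control actin mRNA read by qNPA chemiluminescence at 48 h. Human hepatocyte cultures from two donors received fresh multi-concentration chemical doses daily for two days; 0.2% DMSO served as vehicle baseline.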

[6] = read-out: xenobiotic metabolism (CYP1A2), CYP1A2 (gene 1544); assay: CLD_CYP1A2_48hr: CellzDirect (CLD) Gene Expression Assay for xenobiotic metabolism (CYP1A2) at 48 hours (AID 2283703)
Outline: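 Cytotoxicity was flagged yes/no from morphology, while CYP1A2 transcript induction was detected by qNPA chemiluminescence after a 48-hour exposure. Human primary hepatocyte cultures from separate donors received fresh dosing solutions daily over two days, with 0.2% DMSO as vehicle and baseline.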

[7] = read-out: Broad substrate specificity ATP-binding cassette transporter ABCG2 (Homo sapiens) (UniProt Q9UNQ0); assay: CLD_ABCG2_48hr: CellzDirect (CLD) Gene Expression Assay for ABC Transporter (ABCG2) at 48 hours (AID 2283704)
Outline: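 ABCG2 transcript measured at 48 h by quantitative nuclease protection (chemiluminescent) and fitted for increase relative to 0.2% DMSO. Hepatocyte cultures from separate donors got fresh compound daily over two days; morphology annotated cytotoxicity.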

[8] = read-out: xenobiotic metabolism (CYP1A1), CYP1A1 (gene 1543); assay: CLD_CYP1A1_48hr: CellzDirect (CLD) Gene Expression Assay for xenobiotic metabolism (CYP1A1) at 48 hours (AID 2283705)
Outline: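 CYP1A1 transcript measured by quantitative nuclease protection (chemiluminescent) 48 h after two daily treatments of human hepatocyte cultures, versus 0.2% DMSO. Morphology-based cytotoxicity flags accompany data; two donor preparations used.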

[9] = read-out: alkyl and aryl transferase (GSTA2), GSTA2 (gene 2939); assay: CLD_GSTA2_48hr: CellzDirect (CLD) Gene Expression Assay for alkyl and aryl transferase (GSTA2) at 48 hours (AID 2283708);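 note: active means mRNA induction above DMSO vehicle baseline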
Outline: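 GSTA2 mRNA quantified by qNPA chemiluminescence in human primary hepatocyte lysates after 48 h of daily fresh chemical dosing. Increases fitted against 0.2% DMSO vehicle baseline; cytotoxicity from morphology annotated yes/no.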

[10] = read-out: sulfotransferase (SULT2A), SULT2A1 (gene 6822); assay: CLD_SULT2A_48hr: CellzDirect (CLD) Gene Expression Assay for sulfotransferase (SULT2A) at 48 hours (AID 2283710);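 note: hits raise SULT2A1 transcript above the 0.2% DMSO vehicle baseline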
Outline: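 SULT2A1 transcript measured by qNPA chemiluminescence in human primary hepatocyte cultures after 48 h, with fresh dosing solutions on two consecutive days; gain-of-signal fitting against 0.2% DMSO vehicle; cytotoxicity annotated from phase-contrast morphology.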

[11] = read-out: sulfotransferase (SULT2A), SULT2A1 (gene 6822); assay: CLD_SULT2A_24hr: CellzDirect (CLD) Gene Expression Assay for sulfotransferase (SULT2A) at 24 hours (AID 2283694)
Outline: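 mRNA is measured by qNPA: probe hybridisation, S1 nuclease digestion, chemiluminescence, in lysates from human primary hepatocytes harvested 24 h after daily dosing. Vehicle was 0.2% DMSO. Phase-contrast microscopy flagged cytotoxicity (yes/no).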

[12] = read-out: glucuronosyltransferase (UGT1A1), UGT1A1 (gene 54658); assay: CLD_UGT1A1_24hr: CellzDirect (CLD) Gene Expression Assay for glucuronosyltransferase (UGT1A1) at 24 hours (AID 2283696)
Outline: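 UGT1A1 transcript induction was measured by quantitative nuclease protection assay (chemiluminescence) in human hepatocyte cultures 24 h after daily fresh dosing, with 0.2% DMSO as vehicle and baseline.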

[13] = read-out: xenobiotic metabolism (CYP2C9), CYP2C9 (gene 1559); assay: CLD_CYP2C9_48hr: CellzDirect (CLD) Gene Expression Assay for xenobiotic metabolism (CYP1A2) at 48 hours (AID 2283701; active = hit-call score of the fitted dose curve at least 0.9, where 1 is the maximum; inactive = score below 0.9)
Outline: (§1)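 mRNA level measured by quantitative nuclease protection (S1 digestion, chemiluminescent detection) in lysates of human primary hepatocytes exposed 48 h with daily re-dosing. Induction fitted positively versus 0.2% DMSO; morphology-based cytotoxicity flagged yes/no.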

[14] = read-out: Glyceraldehyde-3-phosphate dehydrogenase (Homo sapiens) (UniProt P04406); assay: CLD_GAPDH_48hr: CellzDirect (CLD) Gene Expression Assay for Baseline Control (Glyceraldehyde 3-phosphate dehydrogenase) at 48 hours (AID 2283706);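 note: active means higher GAPDH mRNA than DMSO vehicle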
Outline: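 GAPDH baseline-control readout: qNPA chemiluminescent mRNA quantitation in human liver primary cells 48 h after daily dosing on two consecutive days, vehicle 0.2% DMSO; gain of signal fitted against DMSO, cytotoxicity flagged by phase-contrast morphology.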

[15] = read-out: organic anion transporter (SLCO1B1), SLCO1B1 (gene 10599); assay: CLD_SLCO1B1_48hr: CellzDirect (CLD) Gene Expression Assay for organic anion transporter (SLCO1B1) at 48 hours (AID 2283707)
Outline: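 SLCO1B1 transcript quantified by qNPA with chemiluminescent readout after 48 h of once-daily chemical exposure. Cultured human primary hepatocytes came from two donors, with 0.2% DMSO vehicle; positive-direction fitting against DMSO, cytotoxicity flagged by morphology.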

[16] = read-out: ABC Transporter (ABCB1), ABCB1 (gene 5243); assay: CLD_ABCB1_48hr: CellzDirect (CLD) Gene Expression Assay for ABC Transporter (ABCB1) at 48 hours (AID 2283695)
Outline: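 ABCB1 mRNA was measured by quantitative nuclease protection assay (chemiluminescence) 48 h after dosing. Human hepatocyte cultures from two separate donors received fresh dosing solutions daily for two days, with 0.2% DMSO as vehicle. Positive-direction fit against DMSO.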

[17] = read-out: Cytochrome P450 2C9 (Homo sapiens) (UniProt P11712); assay: CLD_CYP2C9_48hr: CellzDirect (CLD) Gene Expression Assay for xenobiotic metabolism (CYP2C9) at 48 hours (AID 2283701)
Outline: as §1

[18] = read-out: glucuronosyltransferase (UGT1A1), UGT1A1 (gene 54658); assay: CLD_UGT1A1_48hr: CellzDirect (CLD) Gene Expression Assay for glucuronosyltransferase (UGT1A1) at 48 hours (AID 2283709);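 note: actives increase expression relative to DMSO so potency refers to induction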
Outline: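 Quantitative nuclease protection assay (chemiluminescent) for UGT1A1 mRNA at 48 h in human hepatocyte cultures from two donors, redosed daily with fresh solutions. Induction fitted relative to 0.2% DMSO; phase-contrast morphology annotated cytotoxicity.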

[19] = read-out: Cytochrome P450 2B6 (Homo sapiens) (UniProt P20813); assay: CLD_CYP2B6_48hr: CellzDirect (CLD) Gene Expression Assay for xenobiotic metabolism (CYP2B6) at 48 hours (AID 2283699);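 note: actives raise transcript level above DMSO so potency reflects induction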
Outline: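 CYP2B6 transcript induction, read by quantitative nuclease protection (S1 digestion, chemiluminescent detection) 48 h after dosing, is fitted upward against 0.2% DMSO. Cultured human liver primary cells, two donor preparations, received fresh chemical daily over multiple concentrations.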

Measured: AC50

Sequence of Cytochrome P450 2C19 (Homo sapiens) (P33261 whole entry, looked up): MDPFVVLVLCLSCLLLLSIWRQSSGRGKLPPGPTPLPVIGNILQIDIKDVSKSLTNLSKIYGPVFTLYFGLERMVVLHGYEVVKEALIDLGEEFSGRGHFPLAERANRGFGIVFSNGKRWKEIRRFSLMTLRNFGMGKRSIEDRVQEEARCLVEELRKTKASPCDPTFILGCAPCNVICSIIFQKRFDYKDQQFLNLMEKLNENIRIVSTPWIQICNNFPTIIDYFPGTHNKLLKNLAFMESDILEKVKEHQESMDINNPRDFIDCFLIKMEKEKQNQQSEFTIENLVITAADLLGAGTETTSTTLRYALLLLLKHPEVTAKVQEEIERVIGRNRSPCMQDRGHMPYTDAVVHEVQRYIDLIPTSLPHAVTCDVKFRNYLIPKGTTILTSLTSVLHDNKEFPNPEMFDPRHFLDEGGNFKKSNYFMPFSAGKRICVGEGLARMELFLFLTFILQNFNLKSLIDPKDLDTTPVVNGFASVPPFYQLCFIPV
Sequence of Cytochrome P450 3A4 (Homo sapiens) (P08684 whole entry, looked up): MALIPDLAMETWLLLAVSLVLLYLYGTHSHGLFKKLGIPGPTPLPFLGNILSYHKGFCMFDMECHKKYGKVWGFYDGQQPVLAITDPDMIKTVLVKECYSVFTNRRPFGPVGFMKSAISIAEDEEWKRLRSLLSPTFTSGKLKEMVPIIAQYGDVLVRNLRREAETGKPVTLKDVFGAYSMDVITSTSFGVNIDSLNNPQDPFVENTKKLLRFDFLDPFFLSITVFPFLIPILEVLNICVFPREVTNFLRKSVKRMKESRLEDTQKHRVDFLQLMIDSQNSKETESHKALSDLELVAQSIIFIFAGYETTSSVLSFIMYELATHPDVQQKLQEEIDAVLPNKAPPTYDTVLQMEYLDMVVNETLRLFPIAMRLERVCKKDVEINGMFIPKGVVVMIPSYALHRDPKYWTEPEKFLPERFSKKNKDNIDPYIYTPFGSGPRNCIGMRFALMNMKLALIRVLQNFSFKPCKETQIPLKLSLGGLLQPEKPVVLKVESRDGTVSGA
Sequence of Glyceraldehyde-3-phosphate dehydrogenase (Homo sapiens) (P04406 whole entry, looked up): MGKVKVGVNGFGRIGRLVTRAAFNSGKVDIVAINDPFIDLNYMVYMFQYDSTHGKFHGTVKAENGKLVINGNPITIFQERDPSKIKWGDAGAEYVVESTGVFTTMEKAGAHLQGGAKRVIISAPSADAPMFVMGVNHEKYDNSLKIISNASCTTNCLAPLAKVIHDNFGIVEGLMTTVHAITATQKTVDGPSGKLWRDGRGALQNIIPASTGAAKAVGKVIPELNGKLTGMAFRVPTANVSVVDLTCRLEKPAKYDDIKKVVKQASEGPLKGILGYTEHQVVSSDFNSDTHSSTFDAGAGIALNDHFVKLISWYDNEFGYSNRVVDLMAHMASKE
Sequence of Broad substrate specificity ATP-binding cassette transporter ABCG2 (Homo sapiens) (Q9UNQ0 whole entry, looked up): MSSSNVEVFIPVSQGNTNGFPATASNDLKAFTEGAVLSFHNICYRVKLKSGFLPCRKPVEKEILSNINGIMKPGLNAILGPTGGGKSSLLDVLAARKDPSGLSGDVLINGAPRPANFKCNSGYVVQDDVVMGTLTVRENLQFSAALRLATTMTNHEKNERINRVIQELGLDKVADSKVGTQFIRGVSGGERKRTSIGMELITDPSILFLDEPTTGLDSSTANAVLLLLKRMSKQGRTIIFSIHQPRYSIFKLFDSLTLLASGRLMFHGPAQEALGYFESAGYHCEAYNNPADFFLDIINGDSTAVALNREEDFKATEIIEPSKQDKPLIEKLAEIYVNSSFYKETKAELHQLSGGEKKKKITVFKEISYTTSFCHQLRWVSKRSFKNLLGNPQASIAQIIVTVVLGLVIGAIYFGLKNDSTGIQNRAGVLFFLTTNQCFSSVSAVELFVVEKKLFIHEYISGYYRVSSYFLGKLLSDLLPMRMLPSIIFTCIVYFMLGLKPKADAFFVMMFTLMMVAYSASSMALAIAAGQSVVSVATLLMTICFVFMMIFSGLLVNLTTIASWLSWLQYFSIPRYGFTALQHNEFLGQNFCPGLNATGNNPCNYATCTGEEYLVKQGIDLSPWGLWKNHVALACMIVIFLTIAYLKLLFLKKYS

CCNC(=O)NC(=O)C(C#N)=NOC
inactive: [1] | [2] | [3] | [4] | [5] | [6] | [7] | [8] | [9] | [10]

O=C(O)c1c(Cl)ccc2cc(Cl)cnc12
active: [13] 0.069 µM
not listed: [5] | [7] | [16] | [17] | [18] | [19]
inactive: all other assays above

N#Cc1c[nH]cc1-c1cccc2c1OC(F)(F)O2
active: [6] 2.37 µM | [8] 31.8 µM
inactive: [12] | [3]

CC(C)N1C(=O)N(c2ccccc2)CSC1=NC(C)(C)C
inactive: [11] | [16] | [12] | [4] | [17] | [6] | [7] | [9] | [18]
active: [3] 8.18 µM | [8] 33.6 µM | [10] 33.1 µM

Cc1nc(N(C)C)nc(OC(=O)N(C)C)c1C
inactive: [16] | [12] | [2] | [3] | [4] | [17] | [5] | [8] | [14]
active: [19] 5.26 µM | [6] 3.27 µM

COC(=O)NC(=S)Nc1ccccc1NC(=S)NC(=O)OC
active: [3] 3.45 µM | [6] 15.7 µM | [8] 3.32 µM
not listed: [1] | [4] | [13] | [14] | [19]
inactive: all other assays above

Cc1cc(C)nc(Nc2ccccc2)n1
inactive: [12] | [3] | [17] | [10]
active: [6] 7.9 µM | [8] 3.97 µM

CCNP(=S)(OC)O/C(C)=C/C(=O)OC(C)C (stereo not drawn)
inactive: [17] | [10]
active: [12] 1.7 µM | [3] 0.654 µM | [6] 1.99 µM | [8] 3.99 µM | [18] 1.04 µM

CCOc1cc(C(C)(C)C)ccc1C1COC(c2c(F)cccc2F)=N1 (stereo not drawn)
inactive: [16] | [12] | [17] | [7] | [15] | [18]
active: [3] 1.9 µM | [19] 2.11 µM | [6] 20 µM | [8] 30.3 µM | [10] 7.73 µM
